Measured values taken from the OligoGym collection.

Target: SRSF6
Experiment: pooled miR-30 sensor sort-seq; sequence = guide strand
Conditions: shRNA
Note: reference of the scale not given here.

Sequence | sensor-assay potency score (higher = more potent)
TTTGAGGTCTACTTCGAGGAGG | -0.608
TACTTCGTGACCGTCTTCTAGA | -0.126
TTGACTTTGAGCGAGATCTAGA | -0.299
TTGATCTTGACTTTGAGCGAGA | -0.415
TTAGATTTGCTCTTTGATCTAG | 0.289
TAGATTTGCTCTTTGATCTAGA | 0.174
TTGATCGAGAACGTGATCGACC | -0.727
TAGATCTGCTTCGAGAATGTGA | -0.00685
TTGAGCGAGATCTAGAACGGGA | 0.0866
TTGAAGTAGCTCTTTTTGGTGG | -0.375
ATTTTTGAGGTCTACTTCGAGG | -1.54
TTGATCTAGATTTCCTGCCTTT | 0.199

Target: SRSF7
Experiment: as above
Conditions: shRNA

Sequence | sensor-assay potency score (higher = more potent)
TTTCTAACTCTCCTTTGCCAGC | -1.58
TGCATCTCTAGGATCTTCGAAT | -1.39
TAGACCTGGATCTTGATCTTGA | -0.00181
TTACCAACATACACCTTGGTTT | -0.665
TATCAAAACGTGATCTCCGAGG | -0.606
TAGATCTTCTGAGTGAAGCTGA | 0.474
TAAAGGACCATAATAACTGAAA | -1.16
TTCTGAGTGAAGCTGATCTTGA | -0.735
TTTCTCGCAATCCATACAGTTC | -1
TTGATCTTGACCTCGACGGGGA | 0.107
TTGATCGTCGAGGAGATGCTGA | -0.317
TAGATCTTGATCGTCGAGGAGA | -0.545

Target: SS18
Experiment: as above
Conditions: shRNA

Sequence | sensor-assay potency score (higher = more potent)
TTGTGTGCAACATCTGCTGATA | -0.703
TTGGTTAACTTGACCCATCATT | -0.57
TTTCAGTCTGTAACAGTCCATT | -0.917
TTTATCTTTATAGCACACCATT | -1.15
TTGTCATCCAACATCTTCTGAA | -0.31
TTTGTGTGCAACATCTGCTGAT | 0.199
TTATACACTGAATAAGATGGTT | -0.124
TATTGTATTGCTGAGAAGGAGG | -1.18
TAGAATCTGCTATTGTAGCAAG | -0.645
TATTGTAGCAAGGTATACCAAG | -0.903
ATTGTCATCCAACATCTTCTGA | -0.704
TTGTCATCTGATTCTGTACTGG | -0.29
